In all, about 480,000 compounds went through this assay and about 740 (0.15%) were called active. No stated cut-off is given here; in the data, active means activity change below about -30%; inconclusive means mostly about -25% to -30%; inactive means weaker than that. This excerpt belongs to a sample that is enriched for actives.

This experiment concerns the target L-lactate dehydrogenase A chain (Homo sapiens) (UniProt P00338). Description: qHTS assay for inhibitors of human lactate dehydrogenase.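 Further: values are at about 110 or 230 µM; plate controls were DMSO wells for no effect and wells without enzyme for full effect.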 The settings on record: purified LDHA, NADH/diaphorase-resazurin fluorescence; stronger effect = lower value. An excerpt:
LDH is a key glycolytic enzyme that catalyzes the final step in the glycolytic pathway, reducing pyruvate to lactate and regenerating NAD+ equivalents necessary for continued glycolysis. LDHA has been linked to the carcinogenesis and malignancy in numerous forms of cancers and many other diseases. Consequently, both pharma and academia have invested in significant research efforts to identify small molecule therapeutics. Such attempts have been stalled or abandoned due to limited success in discovering potent and drug-like inhibitors that can be utilized to validate LDHA in vivo as a drug target, a necessary step toward advancing such a molecule towards the clinic Towards this goal we designed and performed a quantitative high-throughput screening (qHTS) campaign to discover novel compounds that are potent inhibitors of LDHA enzyme activity and cancer cell line growth.
The assay was optimized to 1536-well plates. Briefly, 3 µL of human lactate dehydrogenase 5 (#A38558H, Meridian Life Science, Inc., Memphis, TN) in LDH assay buffer (200 mM Tris HCl pH 7.4, 100 microM EDTA and 0.01% Tween-20) was added to a black solid bottom 1536-well assay plate (Greiner Bio-One) using a BioRAPTR FRD dispenser (Beckman Coulter, Brea, CA). A 1536-well pintool dispenser outfitted with 20 nL pins (Wako Automation, San Diego, CA) was used to transfer 23 nL of DMSO-solubilized compound (both library and vehicle controls) to each 1536-well assay plate. Following compound transfer, 1 µL of substrate solution containing NADH and sodium pyruvate (Sigma-Aldrich, St. Louis, MO) in LDH assay buffer was dispensed via BioRAPTR FRD to initiate the reaction. Final concentrations in the 4 microL reaction volume were 2 nM LDHA enzyme, 0.06 mM NADH and 0.2 mM sodium pyruvate. Following a 5 minute incubation period at room temperature, 1 µL of detection reagent (C. kluyveri diaphorase (Sigma-Aldrich) and resazurin sodium salt (Sigma-Aldrich) in LDH assay buffer) was added to a total volume of 5 µL. Final concentrations of detection reagents were 0.133 mg/mL diaphorase and 37 µM resazurin. Plates were immediately transferred to a ViewLux microplate imager (PerkinElmer, Waltham, MA), and any resulting resorufin fluorescence was measured (ex540, em590 nm) at 0 and 20 minutes. Fluorescence was normalized using enzyme-free and DMSO-treated control wells on each plate.
Turning to `Cc1ccc(/C=C(/C#N)C(=O)c2ccsc2)cc1C`, the activity change is 4.55% (inactive).

`CN1CCN(CCCCOc2ccccc2-c2ccccc2)CC1`: the activity change was -36.2% (active). In the case of `Cn1c(=O)c2c(ncn2CC(=O)Nc2cccc(F)c2)n(C)c1=O`, the activity change is 0.764% (inactive). Under `CCNC(=O)c1nnc(C(=O)Nc2cccc(Cl)c2)s1` stands 6.18% (inactive). Under `CC(NC(=O)c1cc(Cl)sc1Cl)C12CC3CC(CC(C3)C1)C2` (stereo not given) stands 1.53% (inactive); under `CCCCCCCCCOc1ccc(C(=O)c2ccccc2)cc1`, 2.28% (inactive); under `CCCc1cc(=O)oc2cc(OC(C)C(=O)Nc3cccc(C(C)=O)c3)ccc12` (stereo not given), 1.35% (inactive). Turning to `CC1=C/C(=N\NC(N)=S)C(C)C1` (stereo not given), the activity change was 1.95% (inactive).

Take `COc1ccc(Br)cc1/C=C1\Cc2ccccc2C1=O`: the activity change is 0.293% (inactive).

With `CCC(CC)(Cc1nc2ccccc2s1)C(=O)Nc1ccc(N2CCOCC2)cc1`, the activity change is 5.36% (inactive).

For the compound `CSc1nnc([C@H](CC(C)C)NC(=O)OC(C)(C)C)o1`, the activity change is -6.07% (inactive). As to `Cc1cc(-c2nc3ncccc3o2)ccc1NC(=O)CC12CC3CC(CC(C3)C1)C2`, the activity change was -0.587% (inactive). Under `CCc1nn2c(=O)cc(CN(CC)Cc3ccc(OCc4ccccc4)cc3)nc2s1` stands -24.3% (inactive); under `CCN(CC(=O)Nc1ccc(S(=O)(=O)N2CCCC2)cc1)CC(=O)Nc1cccc(OC)c1`, -38.2% (active); under `O=C(COc1c(I)cc(Cl)c2cccnc12)N1CCCC1`, -11.3% (inactive). With `CCCCCn1c(SCc2ccc(C)cc2)nc2c1c(=O)[nH]c(=O)n2C` the figure was -21.4% (inactive); with `O=C(Nc1ccc2c(c1)OCCCO2)c1ccccc1OCc1ccc(F)cc1`, 7.94% (inactive); with `Cc1c(CC(=O)NCCCN2CCOCC2)c(=O)oc2cc(O)ccc12`, 1.59% (inactive). Turning to `COc1ccccc1CCNC(=O)CSc1ccc(-c2ccccn2)nn1`, the activity change is 8.88% (inactive).

In the case of `Cc1cc(CNC(=O)NCc2coc(-c3cccs3)n2)ccc1F`, the activity change is -5.62% (inactive). Under `Cc1cc(N2CCC(C)CC2)n2nc(-c3ccccc3)nc2n1` stands 7.05% (inactive); under `CCCn1c(SC(C)C(=O)c2ccc(Cl)cc2)n[nH]c1=O` (stereo not given), 1.73% (inactive); under `Cc1ccc2oc(C(=O)Nc3ccccc3F)cc(=O)c2c1`, 7.9% (inactive). Take `COc1cccc2cc(C(=O)N3CCN(c4cccc(C(F)(F)F)c4)CC3)c(=O)oc12`: the activity change is 3.43% (inactive). On to `CCCn1c(N)c(-c2csc(Nc3ccc(F)cc3)n2)c(=O)n(C)c1=O`, for which the activity change was 2.91% (inactive). With `O=C(Cc1ccsc1)NCCc1ccccc1` the figure was -0.295% (inactive). Under `NC(N)=Nc1ccc(F)cc1` stands 0.928% (inactive); under `Cc1ccc(N(CC(=O)N2CCN(C/C=C/c3ccccc3)CC2)S(C)(=O)=O)cc1`, -0.0793% (inactive); under `O=C(O)Cc1ccc(F)c2ccccc12`, 2.09% (inactive). Under `Cc1cc2oc(=O)cc(CN3CCCCCCC3)c2cc1C` stands 3.97% (inactive).

Consider `CCOC(=O)c1cc(S(=O)(=O)Nc2cccc(C)c2C)[nH]n1`, for which the activity change was -1.21% (inactive). For the compound `CCCOc1ccc(N2C(=O)CC(N(CCc3ccc(S(N)(=O)=O)cc3)C(C)=O)C2=O)cc1` (stereo not given), the activity change was -18% (inactive). Under `CCN(CC)C(=O)c1ccc(CSC(F)F)o1` stands -3.64% (inactive). Under `CC1CCCN(CCOCCOc2ccccc2-c2ccccc2)C1` (stereo not given) stands -8.67% (inactive). With `O=C(/C=C/c1cccc(Br)c1)c1ccc(O)c(CCCl)c1` the figure was 0.183% (inactive). For `Cc1[nH]n(-c2nc(-c3ccccc3)cs2)c(=O)c1CC(=O)Nc1cccc(Cl)c1`, the activity change is -4.25% (inactive). With `CC(C)CCn1c(=O)[nH]c(=O)c2c3c(cnc21)C(=O)CC(c1ccc(F)cc1)C3` (stereo not given) the figure was 8.23% (inactive); with `NS(=O)(=O)c1ccc(N2C(=O)C3C4CC(C(Br)C4Br)C3C2=O)cc1` (stereo not given), -58.8% (active). Under `CCc1nc(C#N)c(NCC(c2cccs2)N2CCOCC2)o1` (stereo not given) stands 4.58% (inactive); under `CC(Sc1nc2cc(S(=O)(=O)N3CCCCC3)ccc2o1)C(=O)Nc1cccc(Cl)c1` (stereo not given), 6.97% (inactive); under `CCc1ccc(NC(=O)CSc2nccn2Cc2ccccc2OC)cc1`, 8.74% (inactive). With `Cc1cc(C)c(S(=O)(=O)c2ccccc2)c(OC(=O)c2c(F)cccc2Cl)n1` the figure was -58% (active); with `CC(C)CC(NC(=O)COc1ccc(Oc2ccccc2)cc1)C(=O)O` (stereo not given), -0.172% (inactive). As for `O=C(CSc1ccccc1F)c1ccc2c(c1)-c1ccccc1C2`, the activity change is 10.6% (inactive). With `CCCNc1c(NS(=O)(=O)c2ccc(F)c(F)c2)c(=O)oc2ccccc12` the figure was 0.151% (inactive); with `CC(C)CC(NC(=O)C(c1ccccc1)c1ccccc1)c1ccccc1` (stereo not given), -5.71% (inactive). For the compound `O=C1CCCC2=C1C(c1cccnc1)CC(=O)N2c1ccccc1C(F)(F)F` (stereo not given), the activity change is 0.301% (inactive).

With `C=CC(=O)OCCOCCOCCOCCOC(=O)C=C`, the activity change was -3.09% (inactive).

Turning to `Oc1c(Cl)cc(Cl)c(Cl)c1Cc1c(O)c(Cl)cc(Cl)c1Cl`, the activity change was -106% (active). `NC(=O)c1ccc(NC(=O)CCc2ncc(-c3c(F)cccc3F)o2)cc1`: the activity change was -1.68% (inactive). Under `O=C(O)COCCOCC(=O)O` stands -30% (active); under `CC(C)CC(=O)Nc1ccc(N2CCCC2)cc1`, 39.8% (inactive); under `CC(OC(=O)c1cccc(-n2cnnn2)c1)C(=O)Nc1ccc(N2CCOCC2)cc1` (stereo not given), 6.53% (inactive). With `CCN(CC(=O)Nc1cccc(S(=O)(=O)N2CCCCC2)c1)Cc1ccccc1` the figure was -5.08% (inactive); with `Cc1oc(-c2ccccc2)nc1CC(=O)N(C)CC(=O)Nc1cccc2ccccc12`, -30.2% (active). Under `CCOC(=O)C(NC(=O)c1ccccc1)C(F)(F)F` (stereo not given) stands -5.84% (inactive).

Turning to `Cc1cc(C)cc(Nc2nc3ccccc3nc2NS(=O)(=O)c2ccccc2)c1`, the activity change is -9.61% (inactive). In the case of `Fc1ccc(OCc2nn3c(CSc4ccccc4)nnc3s2)cc1`, the activity change was -2.81% (inactive). With `Cc1ccsc1/C=N/n1c(=S)[nH]nc(C)c1=O`, the activity change was -32.7% (active).

For the compound `Cc1ccc(-c2nnn(Cc3csc(-c4ccccc4Cl)n3)n2)cc1`, the activity change was -3.25% (inactive).
